Only some compounds are listed: those with a hit (about 4.5% of all), similar ones and a draw of the others.
hcDAF-12 act = H. contortus DAF-12 activation, primary screen | hit rate 1.4% among 370,000 | HEK293 hcDAF-12 lit1-tk-luc reporter, luminescence; 0% DMSO, 100% Δ7-dafachronic acid | activation, % at 6.8 µM;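 active = activation above the mean of all tested compounds plus 3 SD, cut at about 5.5% in these data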;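 note: 100% = response to 3 µM Δ7-dafachronic acid high control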
DAX1 inh-1 = inhibits human nuclear receptor DAX1 | P51843 | AID 504766 | HEK293 Gal4-DAX1 luciferase reporter, luminescence | inhibition, % at 6.75 µM | hit rate 0.99% among 340,000;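 active = inhibition above the mean over all tested compounds plus 3 SD, cut at about 4.2% in these data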;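 note: 0% = DAX1-transfected cells with DMSO and 100% = empty-vector control cells with DMSO; inhibition shows as a rise in luminescence from relieved DAX1 repression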
Target sequence (P51843 207-470 limits assumed): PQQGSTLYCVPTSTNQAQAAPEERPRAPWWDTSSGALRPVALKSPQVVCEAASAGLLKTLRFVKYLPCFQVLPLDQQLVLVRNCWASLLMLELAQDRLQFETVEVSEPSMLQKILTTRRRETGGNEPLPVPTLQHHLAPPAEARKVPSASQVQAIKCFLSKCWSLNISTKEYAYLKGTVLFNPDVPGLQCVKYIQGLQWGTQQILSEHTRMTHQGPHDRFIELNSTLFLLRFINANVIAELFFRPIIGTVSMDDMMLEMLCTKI
hgDAF12 agonist = hgDAF-12 agonism, primary luciferase screen. hit rate 1.8% among 370,000. activation, % at 6.8 µM. HEK293 GAL4-hgDAF12 UAS-luciferase reporter, agonist luminescence; normalized to butyrate control. AID 687014;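 active = activation above a cutoff set at the mean of all screened compounds plus 3 SD, cut at about 10% in these data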;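 note: 0% = DMSO wells and 100% = sodium butyrate wells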
DAX1 inh-2 = blocks DAX1 repression of SF-1 activated StAR promoter | hit rate 1.1% among 370,000 | inhibition, % at 6.8 µM | HEK293T StAR-luciferase reporter, SF-1/DAX-1 repression relief;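 active = inhibition above the mean over all tested compounds plus 3 SD, cut at about 3.6% in these data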;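 note: 0% = DAX-1 cells with DMSO and 100% = cells lacking DAX-1 with DMSO; higher inhibition means more luminescence from relief of DAX-1 repression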
FXN GAA850 act = increases GAA850 frataxin promoter reporter activity; HEK293 lucGAA850 FXN promoter luciferase reporter, 24 h; percent of 10 µM SAHA response; activation, % at 6 µM; hit rate 0.56% among 360,000; AID 540364;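 active = activation above the average of all compounds screened plus 3 SD, cutoff fixed separately per campaign, cut at about 7.5% in these data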;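 note: 0% = DMSO wells and 100% = 10 µM SAHA wells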
ssDAF12 agonist = S. stercoralis DAF-12 activation, primary screen. activation, % at 6.8 µM. HEK293 ssDAF-12/GRIP1 lit1-tk-luc reporter, luminescence; % of 3 µM dafachronic acid response. hit rate 1% among 370,000;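 active = activation above the mean over all tested compounds plus 3 SD, cut at about 0.9% in these data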;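 note: 0% = DMSO-only wells and 100% = 3 µM delta7-dafachronic acid wells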
GAA30 FXN cntr = counter-screen for GAA850 frataxin promoter activators: GAA30 promoter activation; shares compounds with FXN GAA850 act; HEK293 lucGAA30 FXN promoter luciferase, 24 h; DMSO = 0%, 5 µM ipriflavone = 100%; activation, % at 6 µM; hit rate 66% among 1,900; AID 588350;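 active = mean activation above the mean of solvent-only control wells plus 3 SD, cut at about 22% in these data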;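 note: counterscreen of GAA850 promoter hits where activity marks nonselective or luminescence artifacts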
FXN GAA850 conf = GAA850 FXN promoter activation confirmation. hit rate 86% among 1,900. AID 588351. shares compounds with FXN GAA850 act. HEK293 lucGAA850 FXN promoter luciferase reporter, 24 h; 100% = activation by SAHA. activation, % at 6 µM;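 active = mean activation above a set limit taken from the primary screen, cut at about 8% in these data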;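 note: 0% = DMSO wells and 100% = 10 µM SAHA wells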
* = called active by the depositor; . = not tested or not shown.

SMILES	hcDAF-12 act	DAX1 inh-1	hgDAF12 agonist	DAX1 inh-2	FXN GAA850 act	ssDAF12 agonist	GAA30 FXN cntr	FXN GAA850 conf
O=C(Nc1ncc([N+](=O)[O-])s1)c1ccc2c(c1)OCO2	0	-5	0	0	-7	-1	.	.
C=CCn1c(SCC(=O)Nc2ccccc2OC)nc2c([nH]c3ccccc32)c1=O	5.9*	0	4	-1	13*	0	18	12*
Cc1cc(C)nc(N/N=C/c2cn[nH]c2-c2ccc(F)cc2)n1	-1	0	0	0	0	-2	.	.
Cc1cccc(NC(=O)Nc2ccc(C#N)cc2)n1	-3	-2	6	-1	20*	-2	103*	105*
CCc1nnc(NC(=O)CCn2cnc3ccccc3c2=O)s1	-2	.	-3	0	0	1.0*	.	.
COc1ccc(Br)cc1/C=C\C(=O)NCc1cccnc1	-2	0	-3	0	1	-1	.	.
C[C@H]1C2CC(OC(=O)Nc3ccc(C#N)cc3)C(C2)[C@H]2CCCCN21 (stereo partly specified)	-1	.	0	0	.	-1	.	.
O=S(=O)(CC1NCc2cc(F)ccc21)NCc1ccccc1 (stereo unspecified)	1	.	0	-1	.	-1	.	.
O=C(NC1CCCC1)C(c1ccsc1)N(Cc1ccccc1)C(=O)Cc1cccs1 (stereo unspecified)	-3	0	-4	-1	14*	-2	14	19*
O=C1C(Cl)=C(N2CCCCCC2)C(=O)N1c1ccc(Br)cc1	1	0	5	0	-1	2.2*	.	.
C=C1CCN([C@@H](Cc2ccccc2)C(=O)NCCC(C)C)S(=O)(=O)c2ccccc21	0	1	-1	0	8.0*	-1	12	6
O=C(Nc1ccccc1-c1ccccc1)c1cnccn1	-2	-1	2	1	9.0*	-1	41*	22*
CC(C)C[C@@]12C(=O)N(c3cccc(F)c3)C(=O)N1[C@H](c1ccc(F)cc1)[C@@H]1C(=O)N(C3CCCCC3)C(=O)[C@@H]12	-1	-1	1	0	12*	-1	18	14*
COc1cc(-c2coc3c(C(=O)NC4CCCCC4)cccc23)ccc1O	-2	.	-1	-3	-3	-2	.	.
Cc1cc2nc(-c3ccco3)c(Cc3ccccc3C(F)(F)F)n2c(C)c1Br	1	.	2	-1	.	0	.	.
CCOC(=O)c1cccc(NC(=O)CN(C)S(=O)(=O)c2cc(OC)ccc2OC)c1	-3	.	1	-1	.	-1	.	.
Cc1ccc(NC(=O)CSc2nn(-c3ccc(Cl)cc3)c(=S)s2)cc1S(=O)(=O)N(C)C	-6	-2	-4	-2	10*	-2	6	6
Cc1nc(NC(=O)c2oc3ccccc3c2C)sc1C(=O)N(C)C	0	0	8	1	7.8*	0	112*	36*
CCOC(=O)CSc1nc(N)c(C#N)cc1C#N	1	1	5	1	11*	-1	52*	30*
COc1ccc(C2CC(c3cccs3)=NN2S(C)(=O)=O)cc1 (stereo unspecified)	2	2	3	1	3	-2	.	.
CCS(=O)(=O)N1Cc2ccccc2CC1C(=O)Nc1nccs1 (stereo unspecified)	5	1	10	1	8.2*	1	109*	38*
CCCCNC(=S)N/N=C1\C(=O)c2cccc3cccc1c23	0	0	0	1	-1	-1	.	.
CCN(CC)C(=O)CC[C@@H]1CC[C@]2(CCCN(C(=O)c3ccno3)C2)O1	-1	.	-2	0	.	-1	.	.
COc1ccc(C(C(=O)N(C)C2CCCC2)N(Cc2ccc(F)cc2)C(=O)c2csc(N3CCOCC3)n2)cc1OC (stereo unspecified)	0	.	-1	-1	.	-1	.	.

Bioassay records from PubChem.
